Bioassay records: PubChem, National Center for Advancing Translational Sciences (NCATS)
PNC assembly inh – blocks assembly of the perinucleolar compartment. 140,000 tested, 3.1% active. activity change (PNC), negative = inhibition, % at 10 µM. PC3M PTB-GFP, PNC prevalence imaging, 16 h; active compounds read low;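 active = readout at or below -70, meaning at least 70% loss of cells showing the perinucleolar compartment, a nuclear body marking cancer cells; inconclusive = readout between -30 and a set limit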;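 note: plate controls were DMSO wells for no effect and camptothecin positive control wells for full effect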
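PC3M cells stably expressing PTB-GFP, 750–1000 cells/well, treated 16 h at 37 °C with compound (23 nl of library stock), in duplicate. After paraformaldehyde fixation and Hoechst stain, imaged at 20x; PNC prevalence scored by image analysis.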
ALDH1A1 block – ALDH1A1 (human) enzyme inhibition. Potency, µM (highest dose often 75.3 µM), for the others: top-dose activity, negative = inhibition, usual class: inhibitors. 220,000 tested, 7.3% active. P00352. AID 1030. Purified ALDH1A1, NADH fluorescence, propionaldehyde substrate;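 note: potency is the fitted concentration of half-maximal effect; plate controls were no enzyme wells and a reference inhibitor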
12-hLO inh – blocks human 12-lipoxygenase activity | AID 1452 | Potency, µM (doses to about 57.1 µM), for the others: at the top dose activity change, negative = inhibition, hits mostly inhibitors | purified 12-hLO, xylenol orange hydroperoxide absorbance | 150,000 tested, 0.12% active; active = well fitted curve in the direction sought with a large enough effect; inconclusive = small, poorly fitted or top-dose-only effect, or another doubt; inactive = no such curve, though single readings can be large; an effect the other way counts as inactive or inconclusive; note: potency is the fitted concentration of half-maximal effect; nearly all actives have a fitted effect of over 55% in size
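Purified human 12hLO (150 nM final) was preincubated with compounds for 15 min at room temperature in 25 mM Hepes pH 7.0, 0.01% Triton X-100, then reacted with 40 uM arachidonic acid for 30 min. Hydroperoxide was detected with ferrous iron/xylenol orange.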
HPGD inh – blocks human HPGD enzyme activity; P15428; purified HPGD, NADH fluorescence kinetic, PGE2 substrate; Potency, µM, for the others: at the top dose activity change, negative = inhibition, usual class: inhibitors; 150,000 tested, 4.3% active; AID 894; note: potency is the fitted concentration of half-maximal effect
Target sequence (P15428 whole entry, looked up): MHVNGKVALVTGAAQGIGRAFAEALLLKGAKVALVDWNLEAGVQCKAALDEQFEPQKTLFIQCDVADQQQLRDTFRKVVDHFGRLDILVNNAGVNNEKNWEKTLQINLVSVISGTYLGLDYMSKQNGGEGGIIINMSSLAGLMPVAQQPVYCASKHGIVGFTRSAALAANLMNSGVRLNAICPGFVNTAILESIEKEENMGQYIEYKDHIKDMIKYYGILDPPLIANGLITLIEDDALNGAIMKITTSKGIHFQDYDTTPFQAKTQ
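20 nM HPGD preincubated 15 min at room temperature with compound in 50 mM Tris-HCl pH 8, 0.01% Tween 20. Started with 1 mM NAD+ and 30 uM prostaglandin E2; NADH fluorescence (360/450 nm) read 5 times over 30-s intervals, last minus first.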
IMPase Li inh – cell-permeable IMPase inhibitors with lithium potentiation. CHO-M1 cells, IP1 TR-FRET (IP-One), carbachol + lithium. Potency, µM (doses to about 59.4 µM), without a hit: at the highest dose activity, negative = IMPase inhibition, actives largely listed as inhibitors. 210,000 tested, 0.35% active. AID 1457; active = well fitted curve in the direction sought with a large enough effect; inconclusive = small, poorly fitted or top-dose-only effect, or another doubt; inactive = no such curve, though single readings can be large; an effect the other way counts as inactive or inconclusive;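 note: IP1 builds up when IMPase is blocked and the TR-FRET signal falls; potency is the fitted concentration of half-maximal effect; plate controls were basal vehicle for no effect and high inhibitor control for full effect; nearly all actives have a fitted effect of over 50% in size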
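CHO-M1, 2000 cells/well, 16–30 h culture; cpd + low Li+, 30 min 37C; lysis with d2-IP1/Eu-anti-IP1 Ab, 10 min RT; TR-FRET 665/620 ratio and 620 channel; AC50 via Hill.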
IMPase inh – membrane-permeable compound that blocks inositol monophosphatase. P97697. CHO-M1 cells, IP1 accumulation, HTRF TR-FRET ratio. inhibition (IP1 accumulation), % at 46.1 µM. 120,000 tested, under 10 active; active = well fitted curve in the direction sought with a large enough effect in the signal ratio, not every such curve was filed as active; inconclusive = small, poorly fitted or top-dose-only effect, or a change in a side signal; inactive = no such curve, though single readings can be large or run the other way; the % refers to the signal ratio;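 note: cells stimulated with carbachol in lithium chloride buffer; plate controls were DMSO basal wells for no effect and reference inhibitor wells for full effect; higher means more IMPase inhibition seen as more IP1 and lower FRET ratio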
Target sequence (P97697 whole entry, looked up): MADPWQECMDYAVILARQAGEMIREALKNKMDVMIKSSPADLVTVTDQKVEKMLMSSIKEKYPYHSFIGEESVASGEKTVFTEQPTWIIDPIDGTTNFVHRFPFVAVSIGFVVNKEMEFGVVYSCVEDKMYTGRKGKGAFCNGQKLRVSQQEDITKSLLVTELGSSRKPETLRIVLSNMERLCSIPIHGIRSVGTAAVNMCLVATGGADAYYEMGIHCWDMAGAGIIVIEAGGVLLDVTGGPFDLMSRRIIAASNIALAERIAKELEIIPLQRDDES
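In this qHTS, compounds (final up to 46 uM) act on CHO-M1 cells that are then activated through the M1 receptor with carbachol, in pH 7.4 buffer containing 50 mM LiCl, for 30 min. IP1 accumulation is quantified by the IP-One immunoassay.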
The depositor's hits bear a star; [ ] = remark or other dose. Sampled rows, rich in hits. Any-hit rate of the full collection: about 11%. Unless noted, calls come from the whole dose curve; as a rule, active = well fitted inhibition curve with a large enough effect (not every such curve was filed as active); inconclusive = small, poorly fitted or top-dose-only effect, or another doubt; inactive = no such curve, though single readings can be large or run the other way. Unless noted, % is set by controls: 0 for no effect and ±100 for the full control effect.

How did COc1ccccc1OCc1nnc(SCC(=O)c2cc(Cl)ccc2OC)o1 do in these assays?
PNC assembly inh: inconclusive; ALDH1A1 block: -5%; 12-hLO inh: -6%; HPGD inh: inconclusive; IMPase Li inh: -1%[38.3 µM]; IMPase inh: -2

Results for COc1ccccc1NC1=CC(=O)CC(c2ccccc2)C1 (configuration not stated) ?
PNC assembly inh: -96*; ALDH1A1 block: -14%; 12-hLO inh: -2%; HPGD inh: -6%; IMPase Li inh: 5%

What do the screens show for `COC(=O)C/C=C\[C@@H](C)[C@@H](/C=N\OCC[C@H]1C=C[C@H](OC(C)=O)[C@@H](COC(C)=O)O1)NS(=O)(=O)c1ccc(C)cc1`?
ALDH1A1 block: -9%[13.5 µM]

Results for CC(C)CC(=O)/C(=C\c1ccc(Cl)cc1Cl)n1cncn1 ?
PNC assembly inh: 72; ALDH1A1 block: 22µM*; 12-hLO inh: -5%; HPGD inh: inconclusive; IMPase Li inh: 3%

How did Cn1cccc1C(=O)N1CCC2(CCCN(C(c3ccccc3)c3ccccc3)C2)CC1 do in these assays?
ALDH1A1 block: 1%; 12-hLO inh: -7%; HPGD inh: -11%; IMPase Li inh: 27%

What do the screens show for `Cc1ccc2nc(NC(=O)CN(C)S(=O)(=O)c3cccc4nsnc34)sc2c1`?
PNC assembly inh: -122*; ALDH1A1 block: 3%; 12-hLO inh: -2%; HPGD inh: -1%; IMPase Li inh: 5%[38.3 µM]; IMPase inh: 0

How did CN1CCN(S(=O)(=O)c2ccc(NC(=S)NC(=O)c3ccccc3)cc2)CC1 do in these assays?
PNC assembly inh: 16; ALDH1A1 block: 25µM*; 12-hLO inh: -1%; HPGD inh: inconclusive; IMPase Li inh: 20%[38.3 µM]; IMPase inh: -2

Results for O=C(c1ccccc1)N1CCC(c2nc3c(nnn3Cc3ccco3)c(=O)[nH]2)CC1 ?
PNC assembly inh: -2; ALDH1A1 block: -6%; 12-hLO inh: 5%; HPGD inh: 14µM*; IMPase Li inh: 4%[38.3 µM]; IMPase inh: 2

What do the screens show for `Cc1nn(CC(=O)Nc2ccc(C(=O)N3CCCCC3)cc2)c(=O)c2ccccc12`?
PNC assembly inh: -17; ALDH1A1 block: 13µM*; 12-hLO inh: -1%; HPGD inh: 1.1µM*; IMPase Li inh: 29%[38.3 µM]; IMPase inh: -4

What do the screens show for `COc1ccc(NC(=O)c2ccc(CNc3c(NC4CCCCC4)c(=O)c3=O)cc2)cc1OC`?
PNC assembly inh: -24; ALDH1A1 block: -13%; 12-hLO inh: -2%; HPGD inh: 18µM*; IMPase Li inh: -1%[38.3 µM]; IMPase inh: 13

What do the screens show for `CN(C)CCN(c1ccccn1)c1ccccn1`?
ALDH1A1 block: 8%[13.5 µM]; 12-hLO inh: 2%[11.4 µM]; HPGD inh: -4%; IMPase Li inh: -2%

What do the screens show for `COC(=O)c1cc(C(=O)OC)cc(-n2c(C)cc(C=O)c2C)c1`?
ALDH1A1 block: inconclusive; IMPase Li inh: -3%

How did Cc1cc(C(=O)COc2ccccc2Cl)c(C)n1-c1ccc2c(c1)OCO2 do in these assays?
PNC assembly inh: -106*; ALDH1A1 block: -6%; 12-hLO inh: -5%; HPGD inh: inconclusive; IMPase Li inh: 18%

What do the screens show for `Cc1cc(C)c(S(=O)(=O)NCCc2cc3c(C)ccc(C)c3[nH]c2=O)c(C)c1`?
IMPase inh: 5

How did CCOC(=O)c1cccc(NC(=O)CCS(=O)(=O)c2cccs2)c1 do in these assays?
PNC assembly inh: 44; ALDH1A1 block: 20µM*; 12-hLO inh: -4%; HPGD inh: -9%; IMPase Li inh: -11%[38.3 µM]; IMPase inh: 2

How did CCOC(=O)c1c(NC(=O)C2=C(C)NC(=S)NC2c2ccc(F)cc2F)sc(C)c1C (configuration not stated) do in these assays?
PNC assembly inh: inconclusive; ALDH1A1 block: 11µM*; 12-hLO inh: inconclusive; HPGD inh: -21%; IMPase Li inh: -4%; IMPase inh: -3

What do the screens show for `CCCn1c(C)nc2c(NC3CCN(Cc4ccccc4)CC3)nc(C)nc21`?
ALDH1A1 block: 8%; 12-hLO inh: -2%; HPGD inh: -8%; IMPase Li inh: -13%

Results for c1ccc2c(CSc3nnc(-c4ccncc4)o3)cccc2c1 ?
PNC assembly inh: 4; ALDH1A1 block: -13%; 12-hLO inh: -2%; HPGD inh: 25µM*; IMPase Li inh: 27%[38.3 µM]; IMPase inh: 8

What do the screens show for `Cc1cc(C)cc(N=Cc2[nH]c3ccc(Br)c(Cl)c3c2O)c1`?
PNC assembly inh: -28; ALDH1A1 block: 7.9µM*; 12-hLO inh: -8%; HPGD inh: inconclusive; IMPase Li inh: 13%; IMPase inh: 3

What do the screens show for `COc1cc2c(cc1NC(=S)NC(=O)/C=C/c1ccco1)oc1ccccc12`?
PNC assembly inh: 37; ALDH1A1 block: 0%; 12-hLO inh: -5%; HPGD inh: -12%; IMPase Li inh: 0%

How did COc1ccc(OC)c(N=C(C)C2=C(O)COC2=O)c1 do in these assays?
PNC assembly inh: -21; ALDH1A1 block: 0%; 12-hLO inh: -6%; HPGD inh: -4%; IMPase Li inh: -3%[38.3 µM]; IMPase inh: 6

What do the screens show for `CC(=O)Nc1ccc(NC(=O)C(NS(=O)(=O)c2ccc(Br)s2)c2ccccc2)cc1` (configuration not stated)?
IMPase inh: -3

How did Cn1c(SCC(=O)c2ccc3c(c2)OCCO3)nnc1C(F)(F)F do in these assays?
ALDH1A1 block: 22µM*

What do the screens show for `c1ccc(CSc2ncnc3c2cnn3Cc2ccccc2)cc1`?
PNC assembly inh: -112*; ALDH1A1 block: inconclusive; 12-hLO inh: -1%; HPGD inh: inconclusive; IMPase Li inh: 26%[38.3 µM]; IMPase inh: 11

How did CCCCn1c(N)c(N(CC(C)C)C(=O)CN(C)Cc2cccc(OC)c2)c(=O)[nH]c1=O do in these assays?
PNC assembly inh: inconclusive; ALDH1A1 block: -4%; 12-hLO inh: -1%; HPGD inh: -15%; IMPase Li inh: -1%[38.3 µM]; IMPase inh: 5

What do the screens show for `CCOC(=O)N1CCc2c(sc3c2C(=O)NC(c2ccc(N(C)C)cc2)N3)C1` (configuration not stated)?
IMPase inh: 7

How did O=C(c1cnc2c(c1)COc1ccc(Cl)cc1-2)c1ccccc1O do in these assays?
PNC assembly inh: inconclusive; ALDH1A1 block: 14%; 12-hLO inh: 3%; HPGD inh: -17%; IMPase Li inh: 13%; IMPase inh: 9

What do the screens show for `NS(=O)(=O)c1ccc(NC(=S)NC(=O)c2ccc(-c3ccccc3)cc2)cc1`?
PNC assembly inh: 48; ALDH1A1 block: 2µM*; 12-hLO inh: -1%; HPGD inh: -29%; IMPase Li inh: 11µM*; IMPase inh: -7

How did O=C(NCc1cccs1)c1ccccc1 do in these assays?
PNC assembly inh: 29; ALDH1A1 block: 7%; 12-hLO inh: 4%; HPGD inh: 25µM*; IMPase Li inh: -2%[38.3 µM]; IMPase inh: 3

What do the screens show for `CC(C)CC(=O)NC(=S)Nc1sc2c(c1C(N)=O)CCC2`?
ALDH1A1 block: 1.4µM*; IMPase Li inh: inconclusive

What do the screens show for `O=C(CCC1N=C2c3ccccc3N=C(SCc3ccc(Cl)cc3)N2C1=O)N1CCN(c2ccccc2)CC1` (configuration not stated)?
IMPase inh: -2

Results for COC(=O)c1ccc(N2CCOCC2)c(NC(=O)Nc2cccc(OC)c2)c1 ?
PNC assembly inh: inconclusive; ALDH1A1 block: 25µM*; 12-hLO inh: -5%; HPGD inh: inconclusive; IMPase Li inh: 5%; IMPase inh: 7
